Only some compounds are listed: those with a hit (about 9.3% of all), similar ones and a draw of the others.
ELG1 genotoxic = inducers of genotoxicity in HEK293T ELG1-luciferase cells; AID 504466; HEK293T ELG1-luciferase reporter, luminescence, 16 h; 330,000 tested, 1.3% active; Potency, µM (doses to about 46 µM), for the others: at the highest dose activity change, positive = activation, most hits filed as activators; further: % of control where 0% means no effect; nearly all actives have a fitted effect of over 60% in size
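Genotoxicity was scored as increased ELG1-luciferase reporter signal, measured by ONE-Glo luminescence (30 min, room temperature). Compound or vehicle exposure of the HEK293T reporter cells lasted 16 hr at 37°C.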
Rab9 prom act = activators of Rab9 promoter; Huh7 Rab9 promoter-luciferase reporter, luminescence, 24 h; Potency, µM (titrated, usually from 9.22 µM), without a hit: at the top dose activation, negative = inhibition, actives largely listed as activators; 320,000 tested, 2.8% active; AID 485297; further: % of control where 0% means no effect; nearly all actives have a fitted effect of over 60% in size
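Luminescence from Amplite-detected luciferase (10 minutes, ambient) reports Rab9 promoter activation. Before that, stable Rab9-luciferase Huh7 cells (1500/well, reduced-serum OP-MEM I plus 10% FBS) were exposed to compound for 24 hours at 37C.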
NPC1 promoter act = activates the NPC1 promoter; Huh7 NPC1 promoter luciferase reporter, 24 h; Potency, µM (titrated, usually from 9.22 µM), inactives show at the highest dose activation, most hits filed as activators; 320,000 tested, 2.4% active; AID 485313; further: % of control where 0% means no effect; nearly all actives have a fitted effect of over 60% in size
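Luciferase expression driven by the NPC1 promoter was measured in stably transfected Huh7 cells after a 24 h compound incubation, using a luciferase reagent and a luminescence read.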
FLuc modulator = counter-screen for miR-21 project: firefly luciferase inhibitors or activators; P08659; purified FLuc, Km substrates, luminescence inhibition; Potency, µM (top dose mostly 57.5 µM), for inactives: top-dose activity change, negative = inhibition, most hits filed as inhibitors; 360,000 tested, 6.9% active;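 further: plate controls were vehicle for no effect and reference inhibitor for full effect; nearly all actives have a fitted effect of over 55% in size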
Target sequence (P08659 whole entry, looked up): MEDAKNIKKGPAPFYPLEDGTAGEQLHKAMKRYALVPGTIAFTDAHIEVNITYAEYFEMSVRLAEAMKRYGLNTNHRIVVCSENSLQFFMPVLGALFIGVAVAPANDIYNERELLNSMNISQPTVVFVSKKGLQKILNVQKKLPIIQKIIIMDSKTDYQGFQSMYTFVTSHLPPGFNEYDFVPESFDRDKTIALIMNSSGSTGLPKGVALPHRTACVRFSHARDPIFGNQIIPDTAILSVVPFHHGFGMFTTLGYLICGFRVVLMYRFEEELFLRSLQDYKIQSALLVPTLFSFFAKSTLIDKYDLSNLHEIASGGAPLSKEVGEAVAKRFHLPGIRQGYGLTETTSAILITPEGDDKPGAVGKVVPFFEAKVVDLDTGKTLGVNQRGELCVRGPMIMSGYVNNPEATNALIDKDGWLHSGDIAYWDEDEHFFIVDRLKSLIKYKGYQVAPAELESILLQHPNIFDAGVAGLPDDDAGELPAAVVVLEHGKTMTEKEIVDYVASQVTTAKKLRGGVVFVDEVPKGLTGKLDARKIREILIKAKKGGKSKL
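Purified P. pyralis luciferase, 10 nM final, with Km-level 10 uM D-luciferin and 10 uM ATP in 50 mM Tris acetate pH 7.5, 10 mM Mg acetate, 0.01% Tween-20, 0.05% BSA; 6-point qHTS titration about 60 µM downward; luminescence read.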
SMN2 splice up = SMN2 splice variant enhancement | HEK293 SMN2-luciferase splicing reporter, luminescence, 30-36 h | Potency, µM (doses to about 46.1 µM), for inactives: at the top dose activity change, positive = activation, hits mostly activators | 210,000 tested, 2.8% active | AID 1458; further: % of control where 0% means no effect; nearly all actives have a fitted effect of over 55% in size
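qHTS luciferase splicing reporter: luminescence rises when SMN2 exon 7 is included in transfected HEK293 cells. Compound exposure lasted 30-36 h at 37C, with 4.5 mM final sodium butyrate as control, followed by a ONE-Glo read.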
ELG1 DNA repair = ELG1-dependent DNA repair inhibition; HEK293T ELG1-luciferase reporter, luminescence, 16 h; DNA damage induced by 5-fluorouridine; Potency, µM (highest dose often 46.1 µM), inactives show at the highest dose activity change, negative = inhibition, hits mostly inhibitors; 330,000 tested, 2.3% active; AID 504467; further: on the % scale 0 is the no-effect control and ±100 the full control effect; nearly all actives have a fitted effect of over 55% in size
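Step one: seed 2,000 cells per well. Step two: pin-transfer compound or DMSO alongside 5-fluorouridine. Step three: incubate 16 hr, 37 °C, 5% CO2. Step four: add ONE-Glo, wait 30 min, read luminescence.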
Numbers without * were called inactive; ? = inconclusive; . = no result shown. The call rests on the fitted dose curve; in most records, active means well fitted curve in the direction sought with a large enough effect; inconclusive means small, poorly fitted or top-dose-only effect, or another doubt; inactive means no such curve, though single readings can be large; an effect the other way counts as inactive or inconclusive. Potency means the concentration at half of the fitted maximal effect.

SMILES	ELG1 genotoxic	Rab9 prom act	NPC1 promoter act	FLuc modulator	SMN2 splice up	ELG1 DNA repair
O=C(Nc1cnc2ccccc2c1)c1ccncc1	2.3µM*	3.2µM*	1.8µM*	12µM*	21%	?
O=C(OCC(=O)N1CCCC1)c1ccccc1OCc1ccccc1	?	10%	0%	17µM*	13µM*	?
CCN(CC(=O)Nc1ccc(NC(C)=O)cc1)C(=O)/C=C/c1c(C)nn(-c2ccc(F)cc2)c1Cl	-2%	-7%	1%	8%	.	5.8µM*
CC1CCCC(C)N1/N=C/c1ccc(O)c(O)c1 (stereo not given)	7%	5%	-3%	-17%	.	12%
COc1cccc(N2CCN(C(=O)c3ccc(NC(=O)c4nsc5ccccc45)cc3)CC2)c1	.	.	.	1.2µM*	.	.
COc1cc2c(cc1OC)C(COc1ccc3c(C)cc(=O)oc3c1)N(C(=O)c1cccc(OC)c1OC)CC2 (stereo not given)	.	.	.	0%	5%	.
O=C(COC(=O)c1ccc(F)c(S(=O)(=O)N2CCOCC2)c1)c1ccc(Cl)cc1	-1%	2%	-2%	8.5µM*	.	10%
N#Cc1ccc(C(=O)Nc2nc3ccccc3[nH]2)cc1	?	1.8µM*	1.8µM*	2.4µM*	.	?
CC1CCC(NC(=O)C2CC(O)CN2S(=O)(=O)c2ccc([N+](=O)[O-])cc2)CC1 (stereo not given)	0%	.	.	.	.	22%
COc1ccc(-c2cc(C(=O)N3CCCCC3)c3ccccc3n2)cc1	1%	17%	16%	5.4µM*	.	?
COc1ccc(CNC(=O)C2CC(c3ccccc3C(F)(F)F)=NO2)cc1 (stereo not given)	2%	-19%	-9%	-3%	.	19%
CCN(CC)c1ccc(C(=O)NNC(=O)c2ccc3c(=O)n4c(nc3c2)CCC4)cc1	6%	-1%	0%	?	.	14%
Cc1csc(NC(=O)c2oc3ccccc3c2C)n1	?	3.5µM*	3.2µM*	1.7µM*	.	?
COc1ccc(-c2cn3nc(C)c(C)nc3n2)cc1OC	5%	2.8µM*	?	?	.	?
O=C(Cc1c[nH]c2ccccc12)Nc1nnc(C2CC2)s1	-10%	-1%	2%	1%	11µM*	-7%
COc1ccccc1/C=C/C(=O)OCC(=O)c1c[nH]c2ccccc12	1%	-3%	-3%	-6%	.	-15%
Cn1c(=O)c2c(nc(NCc3ccccc3)n2CCCc2ccccc2)n(C)c1=O	-8%	-9%	1%	0%	10%	?
Cc1cc(N/N=C/c2ccc(O)c(C)c2O)nc(-c2ccccc2O)n1	-6%	0%	-1%	?	-63%	2.9µM*
Cc1ccc(/C=C(\C#N)C(=O)Nc2cccc(Cl)c2)o1	.	.	.	-14%	?	.
CCc1cc(C(=O)Nc2ncccc2O)sc1C	0.33µM*	2.5µM*	1.1µM*	1.3µM*	.	?
COC(=O)CCN(C(=O)C1C2CC3CC(C2)CC1C3)c1ccccn1 (stereo not given)	0%	5%	-2%	0%	-7%	-1%
Cc1ccccc1-c1nc2cc(Cl)ccc2c(=O)o1	0%	1%	-4%	-11%	.	-2%
COc1ccc(C(=O)N/N=C/c2ccc(OC)c(COc3ccc(F)cc3F)c2)cc1	-16%	-4%	-4%	-3%	.	9.2µM*
CCn1c2ccccc2c2nc3cc(C(=O)O)ccc3nc21	?	30%	13%	19µM*	-57%	?
C=CC[C@H](CC(=O)N(CCO)Cc1ccccc1)C(=O)N[C@H](COC(=O)[C@@H](CC=C)CC(=O)OC(C)(C)C)Cc1ccccc1	-11%	.	.	.	.	?
SMILES	ELG1 genotoxic	Rab9 prom act	NPC1 promoter act	FLuc modulator	SMN2 splice up	ELG1 DNA repair
CN(C(=O)/C=C/c1ccccc1)C1CCS(=O)(=O)C1 (stereo not given)	0%	-1%	1%	-1%	.	11%
COc1cccc(NC(=O)CNC(=O)c2ccccc2)c1	?	25%	18%	-21%	22%	?
COc1ccccc1NC(=O)CSc1nnc(CNC(=O)c2ccco2)n1C	1%	-1%	1%	-1%	.	-3%
COc1ccccc1Nc1ncccc1C(=O)O	0%	5%	-5%	-19%	-8%	7%
O=C(Cn1cc(SCc2ccccc2F)c2ccccc21)N1CCCC1	.	.	.	17µM*	.	.
COc1ccccc1CCC(=O)Oc1ccc(C#N)cc1OC	12%	-3%	-3%	21µM*	.	3%
O=C(CCc1ccccc1)Nc1ccc(NC(=O)c2ccco2)cc1	?	17%	17%	-18%	8%	?
Nc1ccccc1Nc1cccc(C(F)(F)F)c1	2%	-34%	-17%	-2%	?	?
FC(F)(F)c1ccccc1NC(=S)N1CCc2ccccc2C1	-12%	-1%	-7%	5%	-50%	15µM*
Cc1ccc(C(=O)Nc2ccc(Cl)cc2C(F)(F)F)c(Cl)c1	27%	?	26%	11µM*	?	?
COc1ccc(OCC(=O)OCc2cc(=O)n3nc(-c4cccs4)sc3n2)cc1	.	.	.	-1%	.	.
N#Cc1cnc(Nc2nc3ccccc3o2)nc1-c1ccccc1	6%	?	28%	-1%	5%	-16%
Cc1oc(C(=O)O)cc1COc1ccc2c3c(c(=O)oc2c1C)CCCC3	2%	11%	9%	-4%	5%	-2%
CS(=O)(=O)N1CCc2cc(C(=O)Nc3ccc(C(F)(F)F)cc3)ccc21	.	.	.	-2%	-66%	.
Cc1cccc(Nc2ncnc3onc(-c4ccc(Cl)cc4)c23)c1C	.	.	.	6%	.	.
O=C(Cc1coc2ccc3ccccc3c12)Nc1nnc(C2CC2)s1	0%	15%	3%	-2%	.	0%
